Data on 40 compounds can be found in the supplement of paper PMC7366291.

Counter-ions that a name gives are not always drawn. ± gives the standard deviation of the averaged measurements.

The subject of the first experiment is Danio rerio Tg(wt1b:EGFP) embryo, pronephros. As to the kind of experiment: fraction of imaged embryos annotated as normal kidney; higher = less nephrotoxic; extreme values may be limits of the assay. The following applies: 25 µM; exposure: 24-48 hpf. Put shortly:
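The read-out is the proportion of embryos in each treatment manually annotated as normal-kidney. Exposure ran from 24 to 48 hpf at 28.5°C in 12-well plates, using dechorionated Tg(wt1b:EGFP) zebrafish embryos in 5 mM HEPES-buffered E3 with 0.003% PTU, 0.5% DMSO and 25 μM compound. For imaging, larvae were anaesthetised with tricaine, positioned dorsally in agarose-filled 96-well plates and captured by widefield fluorescence (470 nm, 10 z-slices), with scoring done on maximum projections.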
In the case of `CC(C)c1nc(CN(C)C(=O)N[C@H](C(=O)N[C@@H](Cc2ccccc2)C[C@H](O)[C@H](Cc2ccccc2)NC(=O)OCc2cncs2)C(C)C)cs1` [Ritonavir], the “fraction of imaged embryos annotated as normal kidney” value (shortened to “fraction of imaged embryos annotated”) was determined as 1.

`CN1CCN(c2c(F)cc3c(=O)c(C(=O)O)cn4c3c2SCC4)CC1` [Rufloxacin]: the “fraction of imaged embryos annotated” value was 1. As to `O=C(CCCCCCC(=O)Nc1ccccc1)NO` [Vorinostat], the “fraction of imaged embryos annotated” value stood at 0.667. Turning to `Cc1ccnc2c1NC(=O)c1cccnc1N2C1CC1` [Nevirapine], the “fraction of imaged embryos annotated” value was 0.917. With `C[C@@H](O)[C@H]1C(=O)N2C(C(=O)O)=C(S[C@@H]3CN[C@H](C(=O)N(C)C)C3)[C@H](C)[C@H]12` [Meropenem], the “fraction of imaged embryos annotated” value turned out to be 0.75.

A further experiment shares this test system. As to the kind of experiment: pronephric angle neck segment to proximal convoluted tubule (mean of left and right), fold change vs DMSO control; higher = larger pronephric angle. As to conditions: 25 µM; exposure: 24-48 hpf. In outline:
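Features are reported as fold changes against the mean of same-day DMSO-treated embryos. Before that, values more than 2 SD away from the feature mean were excluded. The embryos, dechorionated Tg(wt1b:EGFP) zebrafish, had been exposed from 24 to 48 hpf at 28.5°C to 25 μM compound in 0.5% DMSO in HEPES-buffered E3 with 0.003% PTU, and distances and angles came from 16 manually set points on maximum projections of dorsal pronephros images in Fiji.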
With `CNCCC=C1c2ccccc2CCc2ccccc21` [Nortriptyline hydrochloride], the “pronephric angle neck segment” value was 1.03 ± 0.011.

As for `CCCc1cc(=O)[nH]c(=S)[nH]1` [Propylthiouracil], the “pronephric angle neck segment” value came out at 1.02 ± 0.044. On to `CN(C/C=C/c1ccccc1)Cc1cccc2ccccc12` [Naftifine hydrochloride], for which the “pronephric angle neck segment” value was 0.982 ± 0.078. For the compound `CN(C)CCC=C1c2ccccc2CCc2ccccc21` [Amitryptiline hydrochloride], the “pronephric angle neck segment” value is 1.02 ± 0.072. Consider `O=C(NCCNCC(O)COc1ccc(O)cc1)N1CCOCC1` (stereo not given) [Xamoterol hemifumarate], for which the “pronephric angle neck segment” value turned out to be 0.98 ± 0.045.

For the compound `COC(=O)C1=C(C)NC(C)=C(C(=O)OCCN(C)Cc2ccccc2)C1c1cccc([N+](=O)[O-])c1` (stereo not given) [Nicardipine hydrochloride], the “pronephric angle neck segment” value was 1.01 ± 0.036. Regarding `Oc1ccc(OCc2ccccc2)cc1` [Monobenzone], the “pronephric angle neck segment” value was 1.21 ± 0.018. Take `OC(CCN1CCCCC1)(c1ccccc1)c1ccccc1` [Pridinol methanesulfonate salt]: the “pronephric angle neck segment” value came out at 0.986 ± 0.089. For the compound `Cc1cccc(CN2CCN(C(c3ccccc3)c3ccc(Cl)cc3)CC2)c1` (stereo not given) [Meclozine dihydrochloride], the “pronephric angle neck segment” value is 1.03 ± 0.073. On the same count and under the same terms, next, `C[C@H](CS)C(=O)N1CCC[C@H]1C(=O)O` [Captopril]: 1.02 ± 0.09; `CC[C@@H]1C(=O)OC[C@@H]1Cc1cncn1C` [Pilocarpine nitrate]: 1.02 ± 0.021. `CC(C)/N=c1\cc2n(-c3ccc(Cl)cc3)c3ccccc3nc-2cc1Nc1ccc(Cl)cc1` [Clofazimine]: the “pronephric angle neck segment” value worked out at 0.961 ± 0.0097.

For `COc1ccc(NS(=O)(=O)c2ccc(N)cc2)nn1` [Sulfamethoxypyridazine], the “pronephric angle neck segment” value was determined as 1.006 ± 0.0011. The same measure, in the same setting: as for `CCn1cc(C(=O)O)c(=O)c2ccc(C)nc21` [Nalidixic acid sodium salt], the figure is 1.19 ± 0.022; as for `COC1=CC(=O)C[C@@H](C)[C@]12Oc1c(Cl)c(OC)cc(OC)c1C2=O` [Griseofulvin], 0.947 ± 0.01. The same measure, in the same setting: as for `NS(=O)(=O)c1cc2c(cc1C(F)(F)F)NC(Cc1ccccc1)NS2(=O)=O` (stereo not given) [Bendroflumethiazide], the figure is 1.09 ± 0.083.

With `CC(C(=O)O)c1ccc(C(=O)c2ccccc2)s1` (stereo not given) [Tiaprofenic acid], the “pronephric angle neck segment” value amounted to 1.03 ± 0.015. Turning to `CC(C)(C)NC(=O)[C@@H]1C[C@@H]2CCCC[C@@H]2CN1C[C@@H](O)[C@H](Cc1ccccc1)NC(=O)[C@H](CC(N)=O)NC(=O)c1ccc2ccccc2n1` [Saquinavir mesylate], the “pronephric angle neck segment” value was 0.977 ± 0.016.

As for `CC(C)(Oc1ccc(Cl)cc1)C(=O)O` [Clofibric acid], the “pronephric angle neck segment” value worked out at 1.001 ± 0.0094. Take `CCN(CC)CCCC(C)Nc1c2ccc(Cl)cc2nc2ccc(OC)cc12` (stereo not given) [Quinacrine dihydrochloride hydrate]: the “pronephric angle neck segment” value was found to be 0.971 ± 0.021.

As for `O=C(O)CCc1nc(-c2ccccc2)c(-c2ccccc2)o1` [Oxaprozin], the “pronephric angle neck segment” value is 1.87 ± 0.14. Regarding `CCCc1cc(C(N)=S)ccn1` [Prothionamide], the “pronephric angle neck segment” value is 1.007 ± 0.0083. Regarding `C[C@]1(Cn2ccnn2)[C@H](C(=O)O)N2C(=O)C[C@H]2S1(=O)=O` [Tazobactam], the “pronephric angle neck segment” value stood at 0.985 ± 0.018.

As to `CC(=O)O[C@]1(C(C)=O)CC[C@H]2[C@@H]3C=C(Cl)C4=CC(=O)[C@@H]5C[C@@H]5[C@]4(C)[C@H]3CC[C@@]21C` [Cyproterone acetate], the “pronephric angle neck segment” value amounted to 0.977 ± 0.017. On to `C[C@]12C=CC(=O)C=C1CC[C@@H]1[C@@H]2[C@@H](O)C[C@@]2(C)[C@H]1CC[C@]2(O)C(=O)CO` [Prednisolone], for which the “pronephric angle neck segment” value came out at 1.04 ± 0.02. As for `NS(=O)(=O)c1cc2c(cc1Cl)NC(CC1CCCC1)NS2(=O)=O` (stereo not given) [Cyclopenthiazide], the “pronephric angle neck segment” value came to 1 ± 0.012.

For `CN1CCC(=C2c3ccccc3CC(=O)c3sccc32)CC1` [Ketotifen fumarate], the “pronephric angle neck segment” value stood at 0.948 ± 0.013. `CCCCC1(COC(=O)CCC(=O)O)C(=O)N(c2ccccc2)N(c2ccccc2)C1=O` [Suxibuzone]: the “pronephric angle neck segment” value came to 0.992 ± 0.016. Same read-out and setting: as for `COc1cc(OC)c(C(=O)CCCN2CCCC2)c(OC)c1` [Buflomedil hydrochloride], the figure is 1.01 ± 0.053; as for `CCN(CC)CC#CCOC(=O)C(O)(c1ccccc1)C1CCCCC1` (stereo not given) [Oxybutynin chloride], 0.985 ± 0.028. Take `CC(=O)Oc1cc(C(C)C)c(OCCN(C)C)cc1C` [Moxisylyte hydrochoride]: the “pronephric angle neck segment” value worked out at 0.977 ± 0.068.

For `O=C(OCCOCCO)c1ccccc1Nc1cccc(C(F)(F)F)c1` [Etofenamate], the “pronephric angle neck segment” value worked out at 1.75 ± 0.018. In the case of `COc1ccc(-c2ccc3cc(C(=O)O)ccc3c2)cc1C12CC3CC(CC(C3)C1)C2` [Adapalene], the “pronephric angle neck segment” value stood at 1.1 ± 0.0022.

Take `Cc1cc(NC(=O)C2=C(O)c3ccccc3S(=O)(=O)N2C)no1` [Isoxicam]: the “pronephric angle neck segment” value stood at 1.02 ± 0.036.

Regarding `CNC1(C)C2CCC(C2)C1(C)C` (stereo not given) [Mecamylamine hydrochloride], the “pronephric angle neck segment” value was determined as 1.07 ± 0.074.

For the compound `CC(C)c1nc(CN(C)C(=O)N[C@H](C(=O)N[C@@H](Cc2ccccc2)C[C@H](O)[C@H](Cc2ccccc2)NC(=O)OCc2cncs2)C(C)C)cs1` [Ritonavir], the “pronephric angle neck segment” value was found to be 1.02 ± 0.033. On to `CN1CCN(c2c(F)cc3c(=O)c(C(=O)O)cn4c3c2SCC4)CC1` [Rufloxacin], for which the “pronephric angle neck segment” value is 0.986 ± 0.027.

As to `O=C(CCCCCCC(=O)Nc1ccccc1)NO` [Vorinostat], the “pronephric angle neck segment” value worked out at 1 ± 0.053. On to `Cc1ccnc2c1NC(=O)c1cccnc1N2C1CC1` [Nevirapine], for which the “pronephric angle neck segment” value worked out at 1.03 ± 0.048. For `C[C@@H](O)[C@H]1C(=O)N2C(C(=O)O)=C(S[C@@H]3CN[C@H](C(=O)N(C)C)C3)[C@H](C)[C@H]12` [Meropenem], the “pronephric angle neck segment” value came out at 1.0113 ± 1.4e-05.
